Assay outcomes (PubChem BioAssay)
Pf Dd2 growth: blocks in vitro growth of P. falciparum Dd2. P. falciparum Dd2 growth, SYBR Green, 72 h. Potency, µM (doses to about 28.9 µM), without a hit: top-dose activity, negative = inhibition, hits mostly inhibitors. hit rate 4.3% among 120,000. AID 1347417; active = well fitted inhibition curve with a large enough effect;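 also: plate controls were DMSO vehicle for no effect and reference drug for full effect; nearly all actives have a fitted effect of over 65% in size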
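Readout: SYBR Green fluorescence, 485 nm excitation, 535 nm emission, after ~16 h lysis at 37C. Before that, Dd2-infected red cells (2.5% hematocrit) grew 72 h with compound, 29 uM top final concentration.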
The depositor's hits bear a star; [ ] = remark or other dose. Shown is part of a subset that was picked to be rich in hits. Potency is read from the fitted curve at half-maximal effect.

How did O=C(NCc1ccco1)c1ccc2c(c1)N(Cc1ccccc1)C(=O)c1ccccc1S2(=O)=O do in these assays?
Pf Dd2 growth: -13%

Results for CCOc1ccc(C(=O)N[C@H]2CC[C@H]2NC2CCOCC2)cc1Cl ?
Pf Dd2 growth: -24%

Results for Cc1cc(F)ccc1NC(=O)Cn1nc(N2CCN(c3ccccc3)CC2)ccc1=O ?
Pf Dd2 growth: 9%

What do the screens show for `Cc1ccc(C(=O)N2CCc3sc(C(=O)NCc4cccc(F)c4)cc3C2)cc1`?
Pf Dd2 growth: inactive

What do the screens show for `Cc1noc2c(-c3ccc(N4CCOCC4)cc3)cc(-c3ccccc3)nc12`?
Pf Dd2 growth: inactive

How did O=C(NC1CCCCC1)C1CC(=O)N(c2n[nH]c3cccc(F)c23)C1 (stereo not given) do in these assays?
Pf Dd2 growth: 0%

How did CCN(C(=O)Cn1c(SCC(=O)Nc2ccc(OC)cc2)nc2ccccc21)c1cccc(C)c1 do in these assays?
Pf Dd2 growth: 10µM*

Results for CNc1nc2c(c(C(=O)N3CCCC3)n1)CN(C(=O)C1CC(C(C)C)=NO1)CC2 (stereo not given) ?
Pf Dd2 growth: 11%

What do the screens show for `CCN(Cc1ccccc1)C(=O)CN1CCCc2nc(C3CC3)ncc2C1=O`?
Pf Dd2 growth: 1%

How did COc1cccc([S+](=O)([O-])N2CCC3(CC2)NC(=O)c2ccccc2O3)c1 do in these assays?
Pf Dd2 growth: inactive

What do the screens show for `Cn1c(=O)c2c(-c3ccccc3Cl)n(-c3cc(Cl)ccc3O)cc2n(C)c1=O`?
Pf Dd2 growth: 7.9µM*

What do the screens show for `COCCN1C(=O)C(CC(N)=O)=C2CCCCC21` (stereo not given)?
Pf Dd2 growth: 15%

How did COCCNc1nc(-c2c(C)noc2C)cc2cc(CO)oc12 do in these assays?
Pf Dd2 growth: -10%[44.1 µM]

How did Fc1ccc(N2CCN(Cc3nnc(-c4ccccc4Cl)o3)CC2)cc1 do in these assays?
Pf Dd2 growth: 2%

How did COCCNC(=O)C[C@@H]1C[C@H]2O[C@H](CNC3Cc4ccccc4C3)[C@@H](O)[C@H]2O1 do in these assays?
Pf Dd2 growth: 4%[44.1 µM]

Results for CCOc1ccccc1CNC(=O)C1CCN(c2nnc(C)c3c(C)n(-c4ccc(C)cc4)nc23)CC1 ?
Pf Dd2 growth: 7.1µM*

What do the screens show for `CCc1ccc(-n2c(SCc3nc(-c4cc(OC)ccc4OC)no3)nnc2-c2ccccc2)cc1`?
Pf Dd2 growth: 11µM*

What do the screens show for `Cc1nc([C@@H]2CN(C(=O)c3cscn3)C[C@H]2C(N)=O)n[nH]1`?
Pf Dd2 growth: 1%

How did O=C1[C@@H]2C[C@@H](CN2Cc2cccc(Cl)c2)Oc2ccccc2N1CC1CC1 do in these assays?
Pf Dd2 growth: -11%[44.1 µM]

How did CC(C)C1=NOC2(CCN([S+](=O)([O-])c3cccs3)C2)C1 (stereo not given) do in these assays?
Pf Dd2 growth: 9%

What do the screens show for `COc1ccc(CN2CCc3oc(C)c(C(=O)NCc4cccnc4)c3C2)cc1`?
Pf Dd2 growth: 11µM*

Results for CN(Cc1ccc(F)cc1)Cc1ccnn1C ?
Pf Dd2 growth: 10%[44.1 µM]

What do the screens show for `Clc1ccc2nc(N3CCC(NCCc4cccnc4)CC3)sc2c1`?
Pf Dd2 growth: 11µM*

What do the screens show for `COc1ccc(C2Cn3nnc(-c4noc(CC5CCCCC5)n4)c3CO2)cc1` (stereo not given)?
Pf Dd2 growth: inactive

How did CCOCc1nc(C2CCCN2C(=O)NCCC(=O)OCC)no1 (stereo not given) do in these assays?
Pf Dd2 growth: 14%

What do the screens show for `CNC(=O)c1cccnc1N1CC2CC(C1)[C@H]1CCCC(=O)N1C2` (stereo not given in full)?
Pf Dd2 growth: 12%

Results for CCN(CC)c1cc(CCC(=O)N2CCC(COC)CC2)ccn1 ?
Pf Dd2 growth: 1%

What do the screens show for `O=C(Cc1ccc(F)cc1)NCc1nnc2cc(-c3nc(C4CC4)no3)ccn12`?
Pf Dd2 growth: 4.5µM*

What do the screens show for `O=C(Cc1cccs1)N1CC2CC(C1)[C@H]1CCCC(=O)N1C2` (stereo not given in full)?
Pf Dd2 growth: -23%

How did CCCNC(=O)N(C1CCOCC1)C1CCN(S(=O)(=O)c2cccnc2)CC1 do in these assays?
Pf Dd2 growth: -13%

What do the screens show for `O=C(NCc1c[nH]c2ncccc12)c1cccc2[nH]ccc12`?
Pf Dd2 growth: -21%[44.1 µM]

What do the screens show for `CCN(CC)Cc1nc(C2(O)CCN(C3CCCC3)CC2)cs1`?
Pf Dd2 growth: inactive

What do the screens show for `O=C(O)c1ccc(-c2nnc3ccc(NC(=O)C4CCC4)cn23)cc1`?
Pf Dd2 growth: -11%

Results for O=C(Cn1c(-c2cccs2)cc2ccccc21)NCCCN1CCN(c2ccc(F)cc2)CC1 ?
Pf Dd2 growth: 10µM*

What do the screens show for `Cn1cc(-c2cc(=O)c3ccnc(NC4CCOCC4)c3o2)cn1`?
Pf Dd2 growth: -27%[44.1 µM]

Results for COC(=O)CN(C)Cc1cn(-c2ccc(C)cc2)nc1-c1cccc(C)c1 ?
Pf Dd2 growth: -12%

Results for COc1cccc(-c2nc3cc4c(cc3cc2CN2CCOCC2)OCO4)c1OC ?
Pf Dd2 growth: -30%

How did Cc1ccc(C)c(CN2CCC(CNC(=O)c3occc3C)C2)c1 (stereo not given) do in these assays?
Pf Dd2 growth: -7%

What do the screens show for `O=C(NC1CCN(C(=O)N2CC3CC(C2)[C@H]2CCCC(=O)N2C3)CC1)C1CC1` (stereo not given in full)?
Pf Dd2 growth: -4%

What do the screens show for `CCn1ncc(N2CCC(NC(=O)Cc3ccsc3)CC2)cc1=O`?
Pf Dd2 growth: -5%

What do the screens show for `COCC1CN(C2CCC2)CC12CCN(C(=O)c1cccs1)CC2` (stereo not given)?
Pf Dd2 growth: -11%

What do the screens show for `O=C1NCCOCCCN(C(=O)NC2CCCCC2)[C@H]2CCCC[C@@H]12`?
Pf Dd2 growth: 28%

How did Cc1ccc(-c2nc(C(=O)N3CCN(Cc4ccc5c(c4)OCO5)CC3)no2)cc1 do in these assays?
Pf Dd2 growth: 11µM*

How did COc1ccc(NC(=O)c2c(OC)cc(=O)n3c2CCCC3)cc1 do in these assays?
Pf Dd2 growth: -22%

What do the screens show for `CCc1ccccc1NC(=O)CCn1nc(C)c2c(C)n(-c3ccccc3)nc2c1=O`?
Pf Dd2 growth: -24%

How did Cc1ccc(NC(=O)O[C@@H]2CC[C@]3(C)C(CC[C@@H](O)[C@H]3CC(=O)N3CCC[C@H]3CO)[C@]2(C)CO)cc1 (stereo not given in full) do in these assays?
Pf Dd2 growth: inactive

Results for COc1ccc(C(=O)N2CCCC(c3[nH]ccc3C(N)=O)C2)cc1F (stereo not given) ?
Pf Dd2 growth: 20%

What do the screens show for `COc1cccc(C(=O)Nc2nc3ccc(S(=O)(=O)N4CCCC4)cc3s2)c1`?
Pf Dd2 growth: -15%

Results for CC1Oc2ccc(NC(=O)c3c(F)cccc3F)cc2CN(Cc2ccccc2F)C1=O (stereo not given) ?
Pf Dd2 growth: -7%

What do the screens show for `C=CCN1CCN(C(=O)c2nnn3cc(-c4ccccc4)[nH]c(=O)c23)CC1`?
Pf Dd2 growth: -1%

What do the screens show for `O=C(O)C1(Oc2ccc(Cl)cc2)CCN(c2cnccn2)CC1`?
Pf Dd2 growth: 20%

How did CCN1c2cc(C(=O)Nc3ccc(C)c(C)c3)ccc2C(=O)N2CCCCC21 (stereo not given) do in these assays?
Pf Dd2 growth: 0%

How did Cn1cc(-c2ccccc2)cc1C(=O)O do in these assays?
Pf Dd2 growth: inactive

How did CC(C)NC(=O)c1ccc(-n2c(-c3ccccc3)cc3c2CCCCC3)cc1 do in these assays?
Pf Dd2 growth: -20%

Results for COC[C@@H]1CNC[C@H]1C(=O)NC1CC1 ?
Pf Dd2 growth: 6%

Results for Cc1cc(C)c(CNC(=O)c2cc(-c3cccnc3)cc3c2OCCN3C)c(=O)[nH]1 ?
Pf Dd2 growth: -13%[44.1 µM]

How did CCCCc1cc(C[C@@H]2C[C@H](NC(=O)C(C)(C)C)C2(C)C)no1 do in these assays?
Pf Dd2 growth: inactive
